Test results taken from PubChem BioAssay AID1117270 (Broad Institute, 2014).
Potency and affinity values are given separately. The source made the active and inactive calls.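 Rule for the calls: active = compounds with a valid dose curve toward the stimulated control whose half-maximal dose is at most twice the top dose; inconclusive = curve fit judged invalid or of poor quality; inactive = the rest.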

Experiment: SELE mRNA upregulation in endothelial cells – cell-based, HUVEC, RT-qPCR, dry powder, orthogonal assay for E-selectin inducer project, confirmation (AID 1117270)
Conditions: 7 h; at 38 µM unless noted

**Q.** Which max activity does the source give for Cc1cc2cc(CNC(=O)Nc3cccc(Cl)c3)ccc2n1C here?
**A.** 7.76% [at 1.2 µM] (inactive)

**Q.** Which max activity does the source give for CCc1ccc(-n2c(=S)sc3c(=O)n(-c4ccccc4C)c(SCC(=O)O)nc32)cc1 here?
**A.** 9.28% [at 10 µM] (inactive)

**Q.** With Cc1cc2cc(CNC(=O)Nc3ccc(Cl)c(Cl)c3)ccc2n1C as the compound, how does the max activity read?
**A.** -8.31% (inactive)

**Q.** With O=C(c1c(F)cccc1F)N(Cc1ccccc1)Cc1ccccc1 as the compound, how does the max activity read?
**A.** -17.4% [at 0.16 µM] (inactive)

**Q.** For Cc1ccc(CSc2nc3[nH]ncc3c(=O)[nH]2)cc1, which max activity is on record?
**A.** 8.8% [at 0.0001 µM] (inactive)

**Q.** Which max activity does the source give for Cc1cc(C)c(S(=O)(=O)NCCn2c(C)cc3ccccc32)c(C)c1 here?
**A.** -91.1% (inactive)

**Q.** Which max activity does the source give for OCc1ccc(-c2nn(Cc3ccccc3)c3ccccc23)o1 here?
**A.** 6.5% [at 2.6 µM] (inactive)

**Q.** For COc1ccc(Nc2ccccc2N)cc1, which max activity is on record?
**A.** 12.2% (inactive)

**Q.** For Cc1cc2ccccc2n1CCNC(=O)COc1ccc2ccccc2c1, which max activity is on record?
**A.** 9.31% [at 10 µM] (inactive)

**Q.** For Cc1ccc(S(=O)(=O)NCc2ccc3c(c2)cc(C)n3C)cc1, which max activity is on record?
**A.** 4.64% (inactive)

**Q.** Which max activity does the source give for CNc1ccccc1C(C)(C)c1cc(-c2cccc(OC)c2)no1 here?
**A.** -5.8% [at 0.0001 µM] (inactive)

**Q.** Which max activity does the source give for O=C(O)C1CCN(c2nc(-c3ccccc3)c3cc(Br)ccc3n2)CC1 here?
**A.** -4.71% [at 0.038 µM] (inactive)

**Q.** For CCc1cccc2c1NC1(CCCC1)CC2C (centres undefined), which max activity is on record?
**A.** 7.51% [at 5 µM] (inactive)

**Q.** For COc1cc(CC2C(=O)Nc3ccccc32)cc(C)c1O (centres undefined), which max activity is on record?
**A.** 8.57% [at 0.038 µM] (inactive)
